# In PubChem BioAssay (Tox21):
# Inconclusive results are not listed. Unmarked numbers belong to inactive results. Activity calls are given as the source filed them. Unless noted, the call rests on the fitted dose curve; in most records, active means well fitted cell-killing curve with a large enough effect in the repeat runs; inconclusive means weak or mixed curves, or effect the other way; inactive means no such curve, though single readings can be large or run the other way.
# Target: Peroxisome proliferator-activated receptor gamma (Homo sapiens) (UniProt P37231)
# Assay: qHTS assay to identify small molecule antagonists of the peroxisome proliferator-activated receptor gamma (PPARg) signaling pathway (AID 743191; calls by dose curve; further: nearly all actives have a fitted effect of over 30% in size)
# Conditions: HEK293H PPARg-UAS-bla, beta-lactamase ratio, antagonist, 17 h; series mostly up to 62.6 µM; ratio activity, negative = inhibition: at the top concentration
# Procedure, shortened: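 Beta-lactamase reporter under UAS control in HEK293H PPARg-bla cells; compound treatment 17 h at 37C. Read-out: fluorescence intensity after 1 h room-temperature incubation with LiveBLAzer B/G FRET substrate.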
# On the % scale 0 is the no-effect control and ±100 the full control effect.
# Peroxisome proliferator-activated receptor gamma (Homo sapiens), sequence (P37231 whole entry, looked up): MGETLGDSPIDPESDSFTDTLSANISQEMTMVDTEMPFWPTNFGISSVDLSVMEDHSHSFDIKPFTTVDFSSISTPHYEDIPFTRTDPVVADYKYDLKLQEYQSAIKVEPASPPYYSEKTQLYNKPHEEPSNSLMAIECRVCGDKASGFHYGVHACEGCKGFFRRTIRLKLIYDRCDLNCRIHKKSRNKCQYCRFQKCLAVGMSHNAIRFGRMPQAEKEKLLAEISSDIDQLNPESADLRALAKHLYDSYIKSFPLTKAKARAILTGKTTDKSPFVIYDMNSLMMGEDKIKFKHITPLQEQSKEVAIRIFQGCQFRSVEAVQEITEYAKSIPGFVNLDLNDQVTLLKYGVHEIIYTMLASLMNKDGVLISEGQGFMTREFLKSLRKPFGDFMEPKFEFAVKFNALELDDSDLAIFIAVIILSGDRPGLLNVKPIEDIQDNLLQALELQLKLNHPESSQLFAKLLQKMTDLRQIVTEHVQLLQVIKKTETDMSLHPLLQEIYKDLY
row,SMILES,"ratio activity, negative = inhibition"
1,O=[N+]([O-])c1ccc(O)c2ncccc12,16.6%
2,O=C1OC(=O)c2cc(-c3ccc4c(c3)C(=O)OC4=O)ccc21,-2.34%
3,Cc1ccc(Cl)c(N)c1Cl,4.24%

# Test system: not listed separately
# Assay: qHTS assay to identify small molecule antagonists of the peroxisome proliferator-activated receptor gamma (PPARg) signaling pathway - cell viability counter screen (AID 743194); further: nearly all actives have a fitted effect of over 55% in size; further: potency means the concentration at half of the fitted maximal effect
# Conditions: PPARg-bla HEK293H viability, CellTiter-Glo luminescence, 17 h, co-treated with 50 nM rosiglitazone; series mostly up to 62.6 µM; activity change, negative = cytotoxicity: at the top concentration
# Procedure, shortened: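 Viability was measured as CellTiter-Glo luminescence in GeneBLAzer PPARg UAS-bla HEK293H cells. These cells had been exposed 17 h at 37 C to compounds together with rosiglitazone at 50 nM final, with the beta-lactamase readout taken in the same wells.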
SMILES,"activity change, negative = cytotoxicity",Potency
O=[N+]([O-])c1ccc(O)c2ncccc12,-39.2%,
O=C1OC(=O)c2cc(-c3ccc4c(c3)C(=O)OC4=O)ccc21,28.9%,
COc1cc([C@@H]2c3cc4c(cc3[C@@H](O[C@@H]3O[C@@H]5CO[C@@H](C)O[C@H]5[C@H](O)[C@H]3O)[C@H]3COC(=O)[C@H]23)OCO4)cc(OC)c1O,-11%,
CN(C)CCOc1ccc(/C(=C(/CCCl)c2ccccc2)c2ccccc2)cc1,,25.8 µM (active)
c1ccc2cc3c4ccccc4c4ccccc4c3cc2c1,-4.86% [at 81.1 µM],
Cc1ccc(Cl)c(N)c1Cl,-28%,
